PLK1 PBD block: qHTS for Inhibitors of PLK1-PDB (polo-like kinase 1 - polo-box domain): Primary Screen. Plk1 PBD binding of FITC phosphopeptide, fluorescence polarization. Potency, µM, most hits filed as inhibitors. 360,000 compounds, 2.8% hits; also: series mostly up to about 57 µM; nearly all actives have a fitted effect of over 65% in size
VDR inh: Inhibitors of the vitamin D receptor (VDR): qHTS | Vitamin D3 receptor (Homo sapiens), P11473 | VDR-SRC2-3 peptide fluorescence polarization, 2 h | Potency, µM, most hits filed as inhibitors | 400,000 compounds, 0.93% hits | AID 504847, 2011
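Reagent solutions, kept cold and dark, are dispensed first; compounds are then pinned in at 23 nl, plates briefly spun, and incubated 2 h at ambient temperature. Inhibition of VDR–SRC2-3 peptide binding is read by fluorescence polarization.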
TrxR1 substrate: qHTS Assay for Substrates of Mammalian Selenoprotein Thioredoxin Reductase 1 (TrxR1): qHTS; 390,000 compounds, 0.01% hits; purified TrxR1 substrate turnover, NADPH consumption readout; AID 588456, 2011; Thioredoxin reductase 1, cytoplasmic (Rattus norvegicus), O89049; Potency, µM (highest dose often 114 µM); also: nearly all actives have a fitted effect of over 50% in size
Target sequence (O89049 whole entry, looked up): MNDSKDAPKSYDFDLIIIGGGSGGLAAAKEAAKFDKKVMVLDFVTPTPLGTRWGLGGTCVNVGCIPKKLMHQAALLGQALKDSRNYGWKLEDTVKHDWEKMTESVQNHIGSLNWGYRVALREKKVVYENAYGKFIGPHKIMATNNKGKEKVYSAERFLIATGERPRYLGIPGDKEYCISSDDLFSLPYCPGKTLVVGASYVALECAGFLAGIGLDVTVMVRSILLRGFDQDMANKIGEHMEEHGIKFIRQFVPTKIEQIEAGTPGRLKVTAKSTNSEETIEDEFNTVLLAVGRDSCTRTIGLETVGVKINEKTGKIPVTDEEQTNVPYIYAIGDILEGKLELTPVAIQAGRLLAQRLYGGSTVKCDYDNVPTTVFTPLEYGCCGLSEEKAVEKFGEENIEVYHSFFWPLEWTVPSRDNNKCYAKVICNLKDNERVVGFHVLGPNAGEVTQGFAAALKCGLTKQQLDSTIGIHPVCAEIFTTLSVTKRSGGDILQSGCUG
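Rat TrxR1, dispensed at 90 nM, was prereduced with 400 uM NADPH (final) for 5 min at ~22 deg C, then incubated with compound 15 min before 400 uM selenite. A first-read NADPH fluorescence drop versus no-compound background flagged substrates.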
mIDH1 inhibitor: qHTS for Inhibitors of mutant isocitrate dehydrogenase 1 (IDH1): qHTS | IDH1-R132H enzyme, NADPH consumption, diaphorase/resazurin fluorescence | Potency, µM (highest dose often 76.6 µM), hits mostly inhibitors | 390,000 compounds, 0.093% hits | AID 602179, 2012; also: nearly all actives have a fitted effect of over 65% in size
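IDH1-R132H (0.5 ug/mL dispensed) in pH 7.5 Tris buffer was preincubated 30 min with compound, then given a substrate mix of 0.016 mM NADPH and 2 mM alpha-KG for 80 min at room temperature; remaining NADPH was read by diaphorase/resazurin fluorescence.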
Sfp inh: qHTS Assay for Inhibitors of Bacillus subtilis Sfp phosphopantetheinyl transferase (PPTase) | 4'-phosphopantetheinyl transferase ffp (Bacillus subtilis), Q9F4F7 | Biochemical Sfp PPTase activity, qHTS | Potency, µM, most hits filed as inhibitors | 310,000 compounds, 3.5% hits;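 also: the enzyme is Sfp with the accession as filed and its product quenches rhodamine fluorescence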
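Fluorescence-quenching assay: 15 nM Sfp-PPTase preincubated 15 min at room temperature with compound, then 5 uM rhodamine-CoA and 12.5 uM BHQ-2-labelled YbbR peptide added. Fluorescence (ex 525/em 598 nm) read at start and after 30 min; difference gives rate.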
TrxR1 inh: qHTS Assay for Inhibitors of Mammalian Selenoprotein Thioredoxin Reductase 1 (TrxR1): qHTS. Thioredoxin reductase 1, cytoplasmic (Rattus norvegicus), O89049. recombinant rTrxR1, NADPH fluorescence consumption, selenite substrate. Potency, µM (top dose mostly 114 µM), hits mostly inhibitors. 390,000 compounds, 1% hits. AID 588453, 2011; also: nearly all actives have a fitted effect of over 65% in size
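Rat TrxR1 (90 nM in the dispensed reagent) was pre-reduced with 400 uM NADPH for 5 min at room temperature, then incubated with compound for 15 min. After 400 uM selenite was added, NADPH fluorescence (Ex 340/Em 450 nm) was followed for 8 min.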
Hits are given with their value; . = inactive; ? = inconclusive; / = no result given; ! = a repeat was not active; [ ] = dose if it differs, or a comment. Rows were chosen to be rich in hits. Some 5.2% of all compounds tested hit in one or more screens of this group. Calls follow the shape of the dose curve; as a rule, active = well fitted curve in the direction sought with a large enough effect; inconclusive = small, poorly fitted or top-dose-only effect, or another doubt; inactive = no such curve, though single readings can be large; an effect the other way counts as inactive or inconclusive.

SMILES	PLK1 PBD block	VDR inh	TrxR1 substrate	mIDH1 inhibitor	Sfp inh	TrxR1 inh
CC1(C)NC(=O)N(CC(=O)OCC(=O)NC(=O)c2ccccc2)C1=O	.	.	.	.	/	.
CCOC(=O)/C=C1\Nc2ccccc2OC1=O	.	.	.	.	50µM	?
COc1cccc(OC)c1NC(=O)c1nc2c(nnn2Cc2ccccc2Cl)c(=O)[nH]1	.	.	.	.	.	.
CCOC(=O)c1cnc2ccc(C)cc2c1Nc1ccc(N(CC)CC)cc1	/	.	.	.	/	?
COc1ccc(-c2cn3c(C)c(C(=O)Nc4cccc(C)n4)sc3n2)cc1	.	.	.	.	39.8µM	.
CS(=O)(=O)n1nc(-c2ccc(Cl)cc2)nc1N	.	.	.[11.4 µM]	.	.	.[11.4 µM]
COc1cc(OC)c(NC(=O)Cn2c(=O)c(C(F)(F)F)nc3ccccc32)cc1Cl	/	.	.	.	/	.
O=C(ONC1=NCCCCC1)c1ccc([N+](=O)[O-])cc1	.	.	.	.	.	.
c1csc(CNc2cc(-c3ccoc3)ncn2)c1	/	20µM	/	/	32µM	/
COc1cccc(CNC(=O)CCNS(=O)(=O)c2ccc3c(c2)CC(C)N3C(C)=O)c1 (stereo not drawn)	26.7µM	?	.	.	.	.
CCOCc1cc(CN2CCC(CCC(=O)NC3CC3)CC2)ccc1OC	.	.	.	.	.	.
Cc1cc(NC(=O)COc2ccc3oc4ccccc4c3c2)no1	30µM	.	.	.	.	.
Cc1cc(Cl)ccc1N=c1ssnc1Cl	1.5µM	?	.	.	7.1µM	.
O=C(CSc1ccccc1)N1CCN(S(=O)(=O)c2ccccc2)CC1	11.9µM	.	.	.	.	.
Nc1ccc(N2CCCCCC2)cc1	/	/	/	/	8.9µM	/
CC(=O)Oc1ccc2occ(/C=N/c3cc(=O)[nH]c(=S)[nH]3)c(=O)c2c1	5.3µM	28µM	.	.	.	.
CC(C)CNC(=O)c1cccc(C(=O)NCC(C)C)c1	.	.	.	.	.	.
O=C(O)[C@@H]1CSC2(CCSC2)N1 (stereo partly drawn)	/	/	/	/	44.7µM	/
CCc1cc2cc(C)ccc2nc1SCC(=O)N1CC(=O)Nc2ccccc21	.	.	.	.	.	.
COc1ccccc1/C=C1\C(=O)Nc2ccccc21	.	.	.	.	.	.
COc1ccc(C(=O)N2CCOC2CNC(=O)C(=O)NCc2ccccn2)cc1 (stereo not drawn)	.	/	/	.	/	/
CCC(=O)OCC(=O)Nc1cc(C)c(C)cc1[N+](=O)[O-]	24µM	.	.	.	.	.
Cc1cc(C(=O)NNC(=O)/C=C/c2ccco2)c(C)o1	24µM	?	.	.	/	2.8µM
COc1cc(NC(=O)CN2CCN(Cc3ccc4c(c3)OCO4)CC2)cc(OC)c1	.	.	.	.	56.2µM	.
CCOC(=O)c1c(N)sc2c1CCC1C(=O)N(C3CCCCC3)C(=O)C21 (stereo not drawn)	19µM	.	.	.	20µM	.
SMILES	PLK1 PBD block	VDR inh	TrxR1 substrate	mIDH1 inhibitor	Sfp inh	TrxR1 inh
COCC(=O)N(Cc1cc2cc(OC)ccc2[nH]c1=O)c1ccccc1OC	.	.	.	.	.	.
Cn1cnc([N+](=O)[O-])c1SCC(O)CN1CCCCC1 (stereo not drawn)	.	.	.	.	.	.
Cn1c(N)c(C(=O)COC(=O)CSc2cccc3cccc(Cl)c23)c(=O)n(C)c1=O	27µM	.	.	.	.	.
CCc1ccc(-n2c(=O)c3c4c(sc3n(CC(=O)NC(C)CC)c2=O)CCCC4)cc1 (stereo not drawn)	/	.	.	.	/	.
CC(=O)N(c1ccc2oc(=O)sc2c1)S(=O)(=O)c1cccc2cccnc12	.	?	.	.	.	.
COc1ccc(NC(=S)Nc2ccc3cn[nH]c3c2)cc1	?	.	.	.	.	.
O=C1N(c2ccccc2)CCN1c1ccccc1	.	.	.	.	.	.
CCNC(=O)C1(C)CCN(C(=O)c2cccs2)C1 (stereo not drawn)	.	/	/	/	/	/
CC/C(=C/c1sc2ccc(C)cc2[n+]1CCCS(=O)(=O)[O-])SC	.	.	.	.	50.1µM	.
S=c1[nH]nc(-c2ccc(Cl)cc2)n1-c1cccnc1	.	.	.	.	.	.
CCNc1ncc2nc(-c3ccc(OC)cc3)c(=O)n(CCOC)c2n1	/	.	/	/	.	/
COC(=O)[C@H](Cc1ccccc1)NC(=O)O[C@@H]1C(=O)c2ccc(OC)cc2O[C@H]1c1ccc2c(c1)OCO2	/	.	/	/	.	/
COCCNC(=O)/C(C#N)=C/c1ccccc1Br	24µM	.	.	.	.	.
NC(=O)NC(CC(=O)NCCc1ccc(S(N)(=O)=O)cc1)c1ccc(Cl)cc1 (stereo not drawn)	15µM	?	.	.	.	.
Cc1c(Cl)cccc1NC(=O)C1CC(=O)N(C2CCCC2)C1 (stereo not drawn)	?	.	.	.	/	.
O=S(=O)(NNc1cccc(Cl)n1)c1ccc(Cl)cc1	.	.	.	.	40µM	.
O=C(O)CSc1cccc[n+]1[O-]	.	.	.	.	.	.
O=C(Nc1nc(-c2ccc(Br)cc2)cs1)c1cccnc1	.	.	.	.	.	.
COc1ccc(C(=O)O)cc1NC(=S)NC(=O)C(c1ccccc1)c1ccccc1	60µM	.	.	.	.	.
COc1ccc2c(c1)O[C@@H](c1ccc3c(c1)OCO3)[C@H](OC(=O)NS(=O)(=O)c1ccc(C)cc1)C2=O	/	.	/	/	.	/
Cc1ccc(C)c(N2CCN(CCCNC(=O)Cn3ncc4c5ccccc5n(C)c4c3=O)CC2)c1	/	.	.	.	/	.
COc1ccc(CC(=O)OCCc2cc3cc(OC)c(OC)cc3c(=O)o2)cc1	.	.	.	.	/	18µM
O=C(NCc1ccco1)c1ccc(S(=O)(=O)N2CCOCC2)cc1	?	.	.	.	20µM	.
COc1ccc(C2Nc3cccc4cccc(c34)N2)cc1	29.9µM	.	.	.	.	?
O=C(/C=C/c1cccc([N+](=O)[O-])c1)NC(=S)Nc1ccccc1C(=O)O	/	/	/	/	40µM	/
